The values that follow come from PubChem BioAssay AID1508600 (Functional Genomics Laboratory (NCATS/FGL), 2020).

The whole screen tested about 53,000 sequences, of which about 3,700 (7%) were called active. Only a selection was taken, and actives are over-represented in it overall. A number with no mark means an inactive call.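 Rule for the calls: active = gene knockdowns whose robust z-score for IL-1 alpha signal is at least 2 or at most -2, so actives lie on both sides; inactive = the rest.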

The nature of this experiment: Components of the Cytosolic LPS Sensing Pathway: Gene Identification via Genome-wide siRNA Screen.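 Note: robust z of the log signal after scaling to non-targeting control siRNA wells of the plate.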 Conditions: RAW264.7 macrophages, IL-1a HTRF, actives lie on both sides, screened at 100 nM (by protocol), cells primed 5 h with Pam3CSK4 first. The method in brief: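 Three distinct siRNAs per gene were tested singly at 100 nM in RAW264.7 macrophages. Following Pam3CSK4 priming and 24 hour LipidA transfection, IL-1a secretion was read by HTRF.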
On the technique in general: In TR-FRET formats the signal depends on donor and acceptor labels being close together.
CCAUGUCCUAACCUGAAACTT against Zic5: the z-score was 0.372. “GGAGUGGUGUGUCAUUGAUTT against Impact”: the z-score is -0.663.

GGCUAGGUAAUCACUGGGUTT against Fate1: the z-score is 0.987. The result for GCCCUUCAAAAGGAGCAGUTT against Cap1 reads 1.86. In the case of GACAAGGUGCCAUACCAUUTT against Olfr351 it was -0.373; in that of GCCACUGUACCUUAUUGGUTT against Msrb1, 0.331. The result for GGAUUACAGGCAUUUGGUUTT against Hmgn1 reads 3.01 (active); that for CCACCUCCUCUCGAUACAATT against Zfp36, 0.993; that for GGGAGAUGUUUGUUUUCAATT against Mmp16, 3.52 (active). GGAUCGAAUCAGGAAUGAATT against Nphs1: the z-score was 1.39.

For GGUUGUCAUUCUUAUCCUUTT against Mageb1, the z-score was 0.57.

GGAUCUGGCGGUUACUAAGTT against Gm867: the z-score was 0.776. The result for CCACGACACGCAAGAUGAGTT against Fzd8 reads -0.756; that for GCCAGCGUACUCUUUUUAUTT against Ocln, -0.694.

GGUUUUGUUAAAGAAGACGTT against 4833439L19Rik: the z-score is -2.25 (active). The result for GGCCAAGAAGAGAAAAACATT against Ccne2 reads -1.54; that for GGAACUGGAAAACUUCAAATT against Mrvi1, 1.04. The result for GGGCAAAGCCUUCAACCCUTT against Insl6 reads -0.038; that for GGUCGUAAGACAGUUGUCCTT against 4932438H23Rik, -0.715; that for GCAUGAUGAUGGAGACCGATT against Sox1, -1.06. In the case of AAAGCGCAUUCACAAAAAUTT against Olfr1453 it was 0.197. GGAACAGCCUAUGUGGUCUTT against Sf3b6: the z-score is -2.17 (active). The result for CCGCGUGUGCUCCUUUUUGTT against Zcchc3 reads -0.627; that for GCGGCUUAUGUCUCAAAUUTT against Gcdh, 2.34 (active). In the case of GGAAUUGGAUGUGAGCAACTT against Vasn it was 0.586. Turning to GGACUUUGUGGACAAAAUUTT against Ift20, the z-score is -1.64. GCAUCUGGUAAAAGGAGCATT against Rpap1: the z-score is 0.956. In the case of GCUACUAUGUGCCUGUGACTT against Oc90 it was -2.21 (active).

In the case of AGUGAAACUAAACUGGAGUTT against 2610318N02Rik, the z-score was 1.41. In the case of GCCUGUGGUGAUUCUCUUGTT against Tmem53 it was -0.093.
